Results on 62 compounds are retold here after PubChem BioAssay AID2599 (Sanford-Burnham Center for Chemical Genomics, 2010).

The structures appear in SMILES notation. Screen size: about 330,000 compounds; about 5,800 (1.8%) were called active.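 Rule for the calls: active = inhibition above about 50% at the single tested dose (limit read from the data); inactive = the rest.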 For the sample, actives were picked, then their nearest neighbours and some compounds at random.

For this experiment, the target named is Sentrin-specific protease 6 (Homo sapiens) (UniProt Q9GZR1). Description: inhibition of human SENP6 catalytic domain – biochemical, luminescence, uHTS, primary screen (AID 2599).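 Note: plate controls were DMSO wells with enzyme for no effect and DMSO wells lacking enzyme for full effect.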 To be noted: Recombinant SENP6 catalytic domain, aminoluciferin luminescence; at 10 µM; stronger effect = higher value.
Sentrin-specific protease 6 (Homo sapiens), sequence (Q9GZR1 628-1112 limits assumed): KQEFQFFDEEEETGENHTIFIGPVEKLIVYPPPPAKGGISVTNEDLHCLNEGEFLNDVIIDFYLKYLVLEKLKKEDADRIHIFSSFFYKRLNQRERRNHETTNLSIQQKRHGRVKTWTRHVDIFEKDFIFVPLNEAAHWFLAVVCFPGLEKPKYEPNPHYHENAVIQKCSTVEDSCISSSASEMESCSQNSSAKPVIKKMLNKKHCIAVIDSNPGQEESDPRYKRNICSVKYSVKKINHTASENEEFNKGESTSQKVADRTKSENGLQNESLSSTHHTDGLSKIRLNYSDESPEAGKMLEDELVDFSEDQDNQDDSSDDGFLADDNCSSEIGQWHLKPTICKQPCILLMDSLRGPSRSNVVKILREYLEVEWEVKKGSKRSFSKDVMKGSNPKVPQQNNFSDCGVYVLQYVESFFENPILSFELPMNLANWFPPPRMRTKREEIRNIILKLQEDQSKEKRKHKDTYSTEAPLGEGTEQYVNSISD
As for `COc1ccccc1-n1c(-c2cc(-c3ccco3)[nH]n2)n[nH]c1=S`, the inhibition is 8.36% (inactive). On to `N#Cc1c(N2CCCCC2)nc(N)c2c(N)nc(SCC(=O)O)cc12`, for which the inhibition is 74.6% (active).

For `COc1ccc(-c2csc(NC(=O)COC(=O)Cc3ccc(Cl)cc3Cl)n2)cc1`, the inhibition was 20.8% (inactive). Turning to `COc1cccc(C(=O)Nc2ccc(N3CCCC3)cc2)c1`, the inhibition is 97.6% (active). The value for `Oc1cc2c(cc1O)CN(C(=S)NCCc1ccc(Cl)cc1)CCC2` was 1.23% (inactive); that for `Cc1ccccc1NCC(=O)N/N=C\c1ccc([N+](=O)[O-])s1` was 44% (inactive). Consider `Brc1ccc2nc(N3CCCC3)sc2c1`, for which the inhibition is 75.4% (active). With `O=C(Nc1sc2c(c1C(=O)O)CCC2)c1ccccc1F`, the inhibition is 94% (active). For the compound `Cc1c(C(=O)NCCN(C)C)oc2ccc(S(=O)(=O)N3CCCC3)cc12`, the inhibition was 4.61% (inactive).

Turning to `COc1ccccc1NC(=O)c1c(Br)cnn1C`, the inhibition was -0.608% (inactive). The value for `COc1ccc([N+](=O)[O-])cc1-c1nc2ccccc2nc1-c1ccccc1` was -3.14% (inactive); that for `Cc1ccccc1C(=O)N1CCN(c2ccc(NC(=O)c3cccs3)cc2)CC1` was -5.79% (inactive); that for `Clc1ccc(Nc2ccc3ccccc3n2)cc1` was 89.2% (active). `CCc1c(C)nc2c(-c3ccccc3)c(C)nn2c1Nc1ccc(NC(C)=O)cc1`: the inhibition was -6.24% (inactive). On to `CCOC(=O)c1ccc(Nc2cc(C)nc3nc(C)nn23)cc1`, for which the inhibition is 3.17% (inactive).

Regarding `C(=N\Nc1ccc2ccccc2n1)/c1ccc2c(c1)OCO2`, the inhibition is 91.4% (active). `O=C(CSC(=S)N1CCOCC1)c1cc(Br)cc(Br)c1O`: the inhibition was -12.1% (inactive). Take `O=[N+]([O-])c1ccc(N/N=C2/CCCCC2c2ccccn2)c([N+](=O)[O-])c1` (configuration not stated): the inhibition is -14.2% (inactive). For the compound `CCCN1Cc2cccc(C(=O)NCc3ccccc3)c2C1=O`, the inhibition was 10.8% (inactive). As for `CCOc1ccccc1C(=O)NC1CC2CCCC(C1)N2Cc1ccccc1` (configuration not stated), the inhibition is 7.09% (inactive). In the case of `CCOC(=O)c1cccc(NC(=O)CCOc2ccccc2)c1`, the inhibition is -8.69% (inactive). The value for `CCCCCC(O)(CCN1CCCCC1)c1ccccc1` (configuration not stated) was 5.63% (inactive); that for `CC1(C)O[C@@H]2[C@H](O1)[C@@H](COS(=O)(=O)O)O[C@H]2n1ccc(=O)[nH]c1=O` was -11.6% (inactive); that for `Cc1cc(N=Nc2ccc3ccccc3c2)ccc1O` was 98% (active). Consider `Nc1ccc2nn(-c3ccc(Cl)cc3)nc2c1`, for which the inhibition was 95% (active). Turning to `O=C(Nc1cccnc1Cl)c1cc(-c2ccccc2O)on1`, the inhibition is 17.2% (inactive).

As for `CC(C)NC(=S)Nc1cccc2cnccc12`, the inhibition is 5.39% (inactive). As for `CCN1CCN(c2nc(Nc3cccc(F)c3)nc(N)c2[N+](=O)[O-])CC1`, the inhibition was -5.24% (inactive).

Consider `CSCCC(NC(=O)c1ccccc1)C(=O)N1CCN(Cc2ccc(Cl)cc2)CC1` (configuration not stated), for which the inhibition is -6.84% (inactive). `S=c1[nH]c(-c2cccs2)cn1-c1ccccc1`: the inhibition was -4.29% (inactive). For `Cc1ccc(C(=O)COc2cccc(NC(=O)c3ccco3)c2)cc1`, the inhibition was -16.4% (inactive). On to `Cc1cnc(NC(=O)C2CCCC2)s1`, for which the inhibition was 8.65% (inactive). For the compound `O=C(COc1ccc(NC(=O)c2ccccc2[N+](=O)[O-])cc1)c1ccc(F)cc1`, the inhibition is -17.5% (inactive).

As for `Cn1c(-c2ccc(C(=O)c3ccccc3)s2)nc2ccccc21`, the inhibition was 68.7% (active). The value for `CC(C)C(=O)NCC(c1cccs1)S(=O)(=O)c1ccc(F)cc1` (configuration not stated) was -1.5% (inactive); that for `CC(C)(C)c1cc(C(=O)N/N=C/c2ccc([N+](=O)[O-])s2)n[nH]1` was 35.9% (inactive). Take `COC(=O)Cc1ccc(N(Cc2ccccc2F)S(=O)(=O)c2ccc(Br)cc2)cc1`: the inhibition is -6.45% (inactive). Take `O=C(/C=C/c1ccc2c(c1)OCO2)NCc1cn2cc(Cl)ccc2n1`: the inhibition is -4.65% (inactive). For the compound `CCN(CC)CCCNC(=O)COc1ccc2oc3c(c2c1)CCCC3`, the inhibition was -9.52% (inactive).

Turning to `CN1C(=O)/C(=N/OC(=O)c2ccccc2Br)c2ccccc21`, the inhibition is 20.2% (inactive). `O=C(c1cccc(F)c1)N1CCN(c2ccc([N+](=O)[O-])c3cccnc23)CC1`: the inhibition was 13.7% (inactive).

`CC[N+](C)(CC)CCC[n+]1c(-c2ccccc2)c2cc(N)ccc2c2ccc(N)cc21`: the inhibition is 89.2% (active). `O=C(O)c1c(NC(=O)N2CCCC2)sc2c1CCCC2`: the inhibition was 9.21% (inactive). In the case of `CCOc1ccc(S(=O)(=O)N2CCC(C(=O)OCc3ccc(OC)cc3)CC2)cc1`, the inhibition is -11.1% (inactive). Turning to `O=C(CSc1nn(-c2ccc(F)cc2)c(=S)s1)NC1CCS(=O)(=O)C1` (configuration not stated), the inhibition was -6.03% (inactive).

Consider `Oc1ccc(C2Nc3cccc4cccc(c34)N2)cc1`, for which the inhibition is 15.2% (inactive). The value for `Cc1ccc(S(=O)(=O)N(C)C)cc1NC(=O)C(C)OC(=O)c1ccc2ccccc2n1` (configuration not stated) was -0.065% (inactive).

Turning to `Cc1cc(NC(=O)CN2C(=O)NC(CC(C)C)C2=O)no1` (configuration not stated), the inhibition was -8.76% (inactive).

On to `CCCOc1ccc(C(=O)NCCc2ccccc2)cc1`, for which the inhibition is 76.4% (active). The value for `CCCn1c(CCNc2nc(-c3ccc(OC)cc3)cs2)nc2ccccc21` was 1.04% (inactive).

Regarding `CC(=O)c1cc2c(cc1N)OCO2`, the inhibition was 1.73% (inactive). As for `COc1cc(/C=N/NC(=O)CCc2n[nH]c(=O)[nH]c2=O)ccc1O`, the inhibition is -10.3% (inactive). As for `C=CCOc1ccc(C2/C(=C(\O)c3c(C)[nH]c(C(=O)OC)c3C)C(=O)C(=O)N2CCN(C)C)cc1` (configuration not stated), the inhibition is 9.74% (inactive).

For the compound `CCOc1ccc(C(c2c(C)[nH][nH]c2=O)c2c(C)[nH][nH]c2=O)cc1OCC`, the inhibition was 16.7% (inactive). `COc1ccc2nc(Nc3nc4cc5c(cc4s3)OCCO5)sc2c1`: the inhibition was 70.8% (active). For `OCCNc1nc(Nc2ccc(Cl)c(Cl)c2)nc2ccccc12`, the inhibition was 13.5% (inactive).

As to `CCc1ccc(NC(=O)CN2C(=O)CSC2=O)cc1`, the inhibition is 3.31% (inactive). With `O=C(Nc1ccccc1C(F)(F)F)c1cc(-c2ccc(O)cc2)on1`, the inhibition was 1.85% (inactive).

Turning to `C=CCN(CC=C)C(=O)COC(=O)c1n[nH]c2ccccc12`, the inhibition was -20.6% (inactive). The value for `CC(=NCc1ccco1)c1c(C(F)(F)F)[nH]n(-c2nc3ccccc3s2)c1=O` was 97.8% (active); that for `COc1ccc(C2C=C(c3ccc(Br)cc3)Nc3nc(NS(C)(=O)=O)nn32)cc1` (configuration not stated) was 3.75% (inactive); that for `C/C(=N\Nc1nncc2ccccc12)c1ccc(Cl)c([N+](=O)[O-])c1` was 1.2% (inactive).
